# NS1 inh – qHTS Assay for Inhibitors of Influenza NS1 Protein Function | actives 0.4% (n = 270,000) | Potency, µM (titrated, usually from 46.1 µM), for inactives: at the top dose activity, positive = more growth | AID 2326, 2010; also: actives are rising curves; nearly all actives have a fitted effect of over 50% in size
#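 OD600 was taken as the measure of yeast growth restored by compound in an NS1-expressing S. cerevisiae strain. Cells had been washed out of glucose medium and diluted 1:100 into galactose -URA medium, pH 6.0.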
# SARS PLP yeast – qHTS of Yeast-based Assay for SARS-CoV PLP; Potency, µM (top dose mostly 32.9 µM), for inactives: at the highest dose activity, positive = growth rescue, hits mostly activators; S. cerevisiae expressing SARS-CoV PLpro, growth rescue; actives 0.19% (n = 330,000); also: 0% is about no effect; nearly all actives have a fitted effect of over 55% in size
# Pf growth 96h – Primary qHTS for delayed death inhibitors of the malarial parasite plastid, 96 hour incubation | P. falciparum luciferase reporter growth, 96 h | Potency, µM (titrated, usually from 28.7 µM), for the others: at the highest dose activity change, negative = inhibition, most hits filed as inhibitors | actives 6.9% (n = 320,000); active = well fitted inhibition curve with a large enough effect; inconclusive = small, poorly fitted or top-dose-only effect, or another doubt; inactive = no such curve, though single readings can be large or run the other way; also: % is scaled to controls: 0 for no effect and ±100 for the full control effect
#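 P. falciparum expressing integrated firefly luciferase, in erythrocytes at 2% hematocrit, 0.05% parasitemia, incubated with compounds 96 h at 37 C, 5% CO2. Growth inhibition read as loss of luminescence; two-generation exposure targets delayed-death apicoplast inhibitors.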
# Pf growth 48h – Primary qHTS for delayed death inhibitors of the malarial parasite plastid, 48 hour incubation; actives 5.9% (n = 310,000); P. falciparum luciferase growth in erythrocytes, 48 h; Potency, µM (series often up to 28.7 µM), inactives show at the highest dose activity change, negative = inhibition, hits mostly inhibitors; AID 504832, 2011; active = well fitted inhibition curve with a large enough effect; inconclusive = small, poorly fitted or top-dose-only effect, or another doubt; inactive = no such curve, though single readings can be large or run the other way; also: % is scaled to controls: 0 for no effect and ±100 for the full control effect
#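 Luminescence readout; reporter = integrated firefly luciferase in P. falciparum. RBC culture at 2% hematocrit, 0.1% parasitemia final, 37 C/5% CO2; decreased signal taken as growth inhibition.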
# RE007 growth inh – qHTS Assay for Inhibitors of the HIV-1 protein Vpr; S. pombe RE007 Vpr strain, BacTiter-Glo ATP luminescence, 24 h; Potency, µM (top dose mostly 92.2 µM), for the others: at the top dose activity change, negative = less growth, hits mostly inhibitors; actives 0.21% (n = 360,000); AID 651644, 2012; active = well fitted falling curve with a large enough effect; inconclusive = small, poorly fitted or top-dose-only effect; inactive = no such curve, though single readings can be large or run the other way; also: % is scaled to controls: 0 for no effect and ±100 for the full control effect; nearly all actives have a fitted effect of over 50% in size
#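 Fission yeast strain RE007, carrying one chromosomally integrated HIV-1 vpr copy, was seeded at OD 0.01 in PMG+AL medium with 23 nL pinned compound. After 24 h at 30 °C and 99% humidity, viability was read by BacTiter-Glo luminescence.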
# Numbers without * were called inactive; ? = inconclusive; / = no result given; ! = not confirmed by another sample; [ ] = remark or other dose. Compounds with a hit are over-represented: about 9.5% of the library has one in this group of screens. Unless noted, calls follow the shape of the full dose curve. Potency is read from the fitted curve at half-maximal effect.
SMILES,NS1 inh,SARS PLP yeast,Pf growth 96h,Pf growth 48h,RE007 growth inh
COCCN(CC(=O)Nc1cccc(C)c1C)C(=O)Cn1c(=O)cnc2ccccc21,/,0%,2%,-27%,4%
O=C(CCC1CCCN(C(=O)c2ccccc2Cl)C1)N1CCN(c2ccccn2)CC1 (configuration not stated),-17%,-3%,-8%,?,-5%
CCCSC1=C(C#N)C(c2cccnc2)C(C(=O)OCC)=C(c2ccccc2)N1 (configuration not stated),0%,2%,?,?,-11%
CC1(C2CC2)NC(=O)N(CC(=O)Nc2ccc(F)cc2F)C1=O (configuration not stated),/,3%,-20%,-19%,7%
CCO[C@H]1OC(C(=O)N2CCN(Cc3ccc4c(c3)OCO4)CC2)=C[C@@H](C(C)(C)C)[C@@H]1CCCO,-4%,-2%,?,6.6µM*,-25%
CCO[C@H]1OC(C(=O)N2CCN(Cc3ccccc3)CC2)=C[C@@H](C2CCCCC2)[C@@H]1CCCO,-12%,1%,1.7µM*,?,2%
CCOc1ccc(OCC)c(NC(=O)C2CCN(S(=O)(=O)c3cccc4nonc34)CC2)c1,-21%,5%,13µM*,/,-9%
O=C(O)C1C2C=CC(C2)C1C(=O)NCCCN1CCOCC1 (configuration not stated),-11%,7%,12µM*,6%,16%
CC1(C)[C@@H]2CC[C@]1(C)CN(CCC[N+](C)(C)C)C2,-3%,/,/,/,/
N/C(=N\OC(=O)c1ccc(F)cc1)c1ccccc1,-64%,-15%,10µM*,34%,?
Cc1ccc(NC(=O)CSc2nnc(C3CC3)n2C)cc1S(=O)(=O)N1CCCCC1,/,5%,?,13µM*,1%
CCN1CCN(c2ccc(Nc3ccnc4ccccc34)cc2)CC1,/,2%,?,0.66µM*,2%
Cc1cc2nc(N=C(N)N)nc(C)c2cc1C,/,-1%,0%,?,10%
CN1CCc2cc3c(c4c2[C@H]1[C@H](O)c1ccccc1-4)OCO3,-24%,-14%,?,1.7µM*,-24%
COc1ccc(N2CCC(CNC(=S)Nc3cccc(C)c3)C2)cc1 (configuration not stated),5%,6%,83%,13µM*,2%
COc1ccccc1-c1coc2cc(O)cc(O)c2c1=O,-108%,-17%,/,4%,-29%
CCCCNc1nc2ccccc2n1CC(=O)N1CCc2ccccc2C1,-3%,3%,3.7µM*,12µM*,-3%
O=C(CNC(=O)c1ccc2c(c1)OCCO2)N=Nc1c(O)[nH]c2ccccc12,-2%,-2%,21%,-3%,-6%
O=C(Nc1ccc(Cl)cc1)/C(=C/c1cccc(O)c1)c1nc2ccccc2s1,8%,-10%,4.1µM*,9.3µM*,-3%
Cc1ccc(NC(=S)NCc2cccn2C)cc1,15%,?,?,/,14%
Cc1ccc(NC(=O)CSc2nnc(-c3ccccn3)n2N)c(Br)c1,3%,1%,19%,54%,-2%
O=C1CCCN2N=C(SCC(=O)Nc3ccc(OC(F)(F)F)cc3)SC2=N1,-2%,0%,12µM*,-17%,-2%
COC(=O)c1cc(CSc2nc3ccccc3c(=O)n2C)oc1C,0%,-3%,-12%,?,39%
COc1cccc(C2CC(c3cccs3)=NN2C(=S)Nc2ccccc2)c1OC (configuration not stated),21%,3%,41%,?,-2%
CCOC(=O)c1cc(NC(=O)N(CC)C2CCCCC2)c(C)nc1C,21%,14µM*,-1%[5.75 µM],1%,-4%
SMILES,NS1 inh,SARS PLP yeast,Pf growth 96h,Pf growth 48h,RE007 growth inh
O=C(C(Cc1ccccc1)N1C(=O)c2ccccc2C1=O)N1CCc2ccccc21 (configuration not stated),3%,4%,?,15µM*,4%
Clc1cncc(Cl)c1N/N=C/c1ccncc1,-19%,-42%,1.2µM*,?,5%
CNC(=O)c1c(NC(=O)c2ccc(S(=O)(=O)N3CCCCC3)cc2)sc2c1CCN(C(C)C)C2,10%,-3%,8.3µM*,10µM*,6%
CCN1c2ccccc2-c2nc3ccccc3n2C1c1ccco1 (configuration not stated),-168%,-20%,4.7µM*,12µM*,9%
C[C@@]12CC(=O)NC1N(C(=O)c1cccc(C(F)(F)F)c1)C(c1ccccc1OC(=O)c1cccc(C(F)(F)F)c1)C2 (some centres not stated),25%,2%,9.3µM*,/,2%
O=C1CCCN2N=C(SCC(=O)Nc3ccc([N+](=O)[O-])cc3)SC2=N1,-9%,1%,51%,5%,-2%
O=C(NCCCN1CCOCC1)c1cc(-c2cccs2)on1,-7%,11%,/,39%,7%
COCCn1c(SCC(=O)Nc2ccccc2OC)nc2c([nH]c3ccccc32)c1=O,6%,2%,9.3µM*,?,2%
CCO[C@@H]1OC(C(=O)N2CCN(C)CC2)=C[C@H](C(C)(C)C)[C@H]1CCCO,-3%,0%,49%,38%,-1%
O=C(Nc1cccc(C(=O)N2CCCCC2)c1)C1CCCCC1,/,/,/,/,-6%
CSc1ccc(Cl)c(C(=O)N2CCOc3ccccc32)c1,18%,1%,-25%,-2%,5%
COc1ccc(OC)c(NC(=O)NNS(=O)(=O)c2ccc(C)cc2C)c1,6%,2%,-13%,9%,4%
Oc1c(Cl)cc(CN(Cc2cc(Cl)c(O)c(Cl)c2)C2CCCCC2)cc1Cl,-16%,/,/,/,/
O=c1[nH]c2ccccc2n1C1CCN(CCCC(c2ccc(F)cc2)c2ccc(F)cc2)CC1,6%,4%,2.6µM*,?,-7%
COc1ccc(C(C)(O)c2nc(-c3cccc(C(F)(F)F)c3)cs2)cc1 (configuration not stated),/,/,/,/,35µM*
O=C(C1c2ccccc2Oc2ccccc21)N1CCN(c2ccc(Cl)cc2)CC1,-1%,-1%,2.1µM*,/,-5%
C[C@]12C(=O)N(c3cccc(F)c3)C(=O)N1[C@@H]1c3ccccc3OC[C@@H]1[C@H]2c1ccccc1,-7%,-2%,8.3µM*,?,-6%
COc1ccccc1NC(=O)COC(=O)c1cc2ccccc2cc1O,/,7%,21%,?,-8%
CC(=O)OCC1=C(C(=O)O)N2C(=O)C(NC(=O)c3ccc(COc4cccc(Cl)c4Cl)o3)C2SC1 (configuration not stated),/,3%,36%,?,-15%
O=C(NC(=S)NCCC1=CCCCC1)c1cncc(Br)c1,14%,13µM*,14%,8%,15%
O=[N+]([O-])c1ccc(O)c([N+](=O)[O-])c1,/,/,/,/,8%[18.4 µM]
O=C(COc1ccc(Cl)cc1)N(Cc1ccccc1)c1nc(-c2ccccc2)cs1,5%,1%,30%,1.5µM*,1%
COc1cc2c(c(OC)c1OC)-c1c(cc3c(c1O)OCO3)C[C@@H](C)[C@@H](C)C2,-59%,-13%,10µM*,?,-7%

# Screening data deposited in PubChem BioAssay by National Center for Advancing Translational Sciences (NCATS).
